Data published in ChEMBL document CHEMBL4513135, “CO-ADD screening of IQOG CSIS (Spain) compounds”.
Results with a measured potency or affinity are listed apart.

Tests used:
Staphylococcus aureus = conditions: Concentration 32 ug.mL-1; ASSAY_TEST Inhibition of Bacterial Growth; detection method Absorption (OD600); MEDIA CAMHB; plate type 384well; NBS; CORNING #3640; time 18 hr
Escherichia coli = conditions: Concentration 32 ug.mL-1; ASSAY_TEST Inhibition of Bacterial Growth; detection method Absorption (OD600); MEDIA CAMHB; plate type 384well; NBS; CORNING #3640; time 18 hr

Compound | Inhibition (Staphylococcus aureus) | Inhibition (Escherichia coli)
Cl.NNN1CCc2ccccc21 | 25.31% | 10.83%
CS(=O)(=O)O[C@H]1CC[C@H](OS(C)(=O)=O)CC1 | 29.12% | -5.59%
O=C1OC(c2ccccc2)=NC1=Cc1ccc(Cl)cc1 | 14.11% | 10.9%
CSC1=NC2(CC2c2ccccc2)C(=O)N1 (stereo unspecified) | 10.34% | 2.43%
Cn1c(CNNC(=O)Cc2cccc3ccccc23)cc2ccccc21 | -5.85% | -4.9%
Cl.OCC1CCN(Cc2ccccc2)CC1 | 26.15% | 15.91%
C#CCNc1nc(N)c(C#N)cc1C#N | -1.17% | -11.19%
Cl.ClCCCCN1CCCCC1 | 1.62% | -1.96%
O=C(NNCc1ccco1)c1cc2ccccc2[nH]1 | -6.59% | -6.94%
O=C(O)c1cc2ccccc2[nH]1 [INDOLE-2-CARBOXYLIC ACID] | 5.6% | 18.03%
CC1=C(C(=O)O[C@@H]2C[C@@]3(C)CC[C@H]2C3(C)C)C(c2ccccc2)C(C#N)=C(N)O1 (stereo partly specified) | -12.42% | 16.17%
COc1[nH]c(=O)ccc1C#N | 31.13% | -5.91%
COc1ccccc1C1C(C#N)=C(N)Oc2c1ccc1ccccc21 (stereo unspecified) | 19.36% | -9.01%
CC(=O)O[C@H]1CC[C@H](NC(=O)c2ccccc2)CC1 | 27.4% | -7.44%
COC(=O)C1(NC(=O)c2ccccc2)CC1c1ccccc1 (stereo unspecified) | 1.83% | -4.02%
CCOC(N)=CC#N | -2.54% | 11.63%
COc1ccc(C2C(C#N)=C(N)Oc3c2ccc2ccccc32)c(OC)c1 (stereo unspecified) | 5.1% | 0.79%
COc1ccc(C2C(C#N)=C(N)Oc3ccc4ccccc4c32)cc1 (stereo unspecified) | 37.68% | -4.54%
CN(C)c1nc(N)c(C#N)cc1C#N | 20.41% | 5.07%

Compound | Inhibition (Staphylococcus aureus) | Inhibition (Escherichia coli)
COc1cc(Br)c(C=O)cc1OC | 28.77% | 5%
COc1ccc(C2c3c(ccc4ccccc34)OC(=N)C2(Br)C#N)cc1 (stereo unspecified) | 26.69% | -14.26%
C/C=C(/C#N)C(=O)OC | -6.91% | -6.93%
N#Cc1cc(Br)cc(Br)c1N | 3.71% | 14.62%
COc1ccc(C2c3c(nc4c(c3N)CCCC4)Oc3ccc4ccccc4c32)c(OC)c1 (stereo unspecified) | 15.3% | 3.89%
COc1ccc(C2c3c(nc4c(c3N)CCCC4)Oc3ccc4ccccc4c32)cc1OC (stereo unspecified) | 3.78% | 13.42%
CC(=O)/C=C/C1CCN(Cc2ccccc2)CC1 | 28.47% | -12.86%
Cc1[nH]nc2c1C(c1ccc(O)c(O)c1)C(C#N)=C(N)O2 (stereo unspecified) | 9.09% | 8.02%
C=C1CN(C)c2c(C#N)cc(C#N)c(=S)n21 | 18.51% | -1.72%
CC(C)(C)OC(=O)N[C@H]1CC[C@H](O)CC1 | 7.19% | -6.43%
COc1ccc2cc(C3C(C(C)=O)=C(C)Oc4nc5c(c(N)c43)CCCCC5)c(Cl)nc2c1 (stereo unspecified) | 26.1% | 15.71%
CCOC(=O)c1cc2cc(OCc3ccccc3)ccc2[nH]1 | 7.82% | 5.9%
N#Cc1c(N)nc(NCCCCC2CCN(Cc3ccccc3)CC2)c(C#N)c1-c1ccccc1 | 9.74% | -1.09%
Cc1nn(-c2ccccc2)c2ncn3nc(-c4ccccc4)nc3c12 | 11.88% | 13.25%
N#CC1=C(N)Oc2c(ccc3ccccc23)C1c1ccc(O)cc1 (stereo unspecified) | 21.57% | -18.15%
N#Cc1cc(C#N)c(N2CCCCC2)nc1Cl | 15.2% | 9.21%
CC(=O)n1cc(/C=C2\N=C(c3ccccc3)OC2=O)c2ccccc21 | 15.78% | 15.77%
CC(=O)Oc1cccc(C=C2N=C(c3ccccc3)OC2=O)c1 | 11% | 13.2%
Cl.OCCCC1CCNCC1 | 22.6% | 13.14%
